In PubChem BioAssay (EPA / NIEHS) one finds outcome and AC50 data, which are given here for 39 compounds.

The structures appear in SMILES notation. Values joined by “and” are separate entries in the source; they are usually repeats but may differ in a detail not shown here. Equal values may be shown once. A structure can be active in one record and inactive in another. Active and inactive are the calls of the source. How the source made its calls: active means hit-call score of the fitted dose curve at least 0.9, where 1 is the maximum; inactive means score below 0.9.

Read-out in the assay: Transforming growth factor beta 1 (TGFb1), TGFB1 (gene 7040)
Briefly: BSK_BE3C_TGFb1: BioMAP Diversity Plus: BE3C Assay for Transforming growth factor beta 1 (TGFb1) Biomarker Activity (AID 2283036). As to conditions: primary human bronchial epithelial cells; actives raise or lower the signal. How it is done: BSK_BE3C is a cell-based, multiplexed-readout assay that uses bronchial epithelial cell, a human lung primary cell, with measurements taken at 24 hours after chemical dosing in a 96-well plate.BSK_BE3C_TGFb1 is an assay component measured in the BSK_BE3C assay. It measures TGF-b1 antibody related to regulation of gene expression using ELISA technology.Data from the assay component BSK_BE3C_TGFb1 was analyzed into 1 assay endpoint. This assay endpoint, BSK_BE3C_TGFb1, was analyzed with bidirectional fitting relative to DMSO as the negative control and baseline of activity. Using a type of binding reporter, gain or loss-of-signal activity can be used to understand changes in the signaling as they relate to the gene TGFB1. Furthermore, this assay endpoint can be referred to as a primary readout, because this assay has produced multiple assay endpoints where this one serves a signaling function. To generalize the intended target to other relatable targets, this assay endpoint is annotated to the growth factor intended target family, where the subfamily is transforming growth factor beta.
The levels of cell surface (or secreted, indicated by the prefix "s") biomarker endpoints were measured by ELISA. Overt cytotoxicity to cells in confluent adherent cultures (all systems other than the BT system) was assessed by measuring total protein levels using sulforhodamine B (SRB) staining in parallel cultures at the time of biomarker measurements, indicated as SRB endpoints. For proliferation assays for adherent cell types, individual cell types are cultured at sub-confluence and relative cell numbers quantified by SRB staining at time points optimized for each system (48 h: 3C and CASM3C systems; 72 h: BT and HDF3CGF systems; 96 h: SAg system). SRB was performed by staining cells with 0.1% SRB after fixation with 10% TCA and reading wells at 560 nm.Viability and proliferation of PBMC (T cells) was quantified by Alamar Blue reduction for the SAg and BT systems. For PBMC viability (referred to as PBMC Cytotoxicity within the assay endpoint names), cells were plated (75,000/well in a 96-well plate) and then chemical samples added for 1 h before addition of activators, SEB and TSST-1 (20 ng/mL final concentration each). Cells were incubated for 90 h. Then, Alamar Blue (20 uL/well) (Invitrogen, Cat DAL1100) was added for 6 h, and the plates were read with a fluorescence microplate reader at 546/580 nm (excitation/emission). For PBMC proliferation, cells were plated and activated as above but incubated for only 16 h prior to addition of Alamar Blue. Plates were read after 6 h.
With `CC1(C)C(C=C(Cl)Cl)C1C(=O)OC(C#N)c1ccc(F)c(Oc2ccccc2)c1` (stereo not given), the result was inactive.

Regarding `ClC1C(Cl)C(Cl)C(Cl)C(Cl)C1Cl` (stereo not given), the result was inactive.

In the case of `CN1CSC(=S)N(C)C1`, the outcome was inactive.

In the case of `COc1nn(CSP(=S)(OC)OC)c(=O)s1`, the outcome was inactive.

Regarding `COP(=S)(OC)Oc1ccc(SC)c(C)c1`, the outcome was inactive.

As a reminder, the AC50 is the midpoint of the concentration-response curve, whichever way the signal moves. As for `COC(=O)c1ccccc1S(=O)(=O)NC(=O)N(C)c1nc(C)nc(OC)n1`, the AC50 was 0.148 µM (active).

On to `O=C(NC(=O)c1c(F)cccc1F)Nc1ccc(OC(F)(F)C(F)OC(F)(F)F)c(Cl)c1` (stereo not given), for which the AC50 was 0.235 µM (active).

As for `CNC(=O)Oc1ccccc1OC(C)C`, the outcome was inactive.

As for `N#Cc1c(Cl)c(Cl)c(Cl)c(C#N)c1Cl`, the AC50 was 3.94 µM (active).

On to `CCOc1nc(NC)nc(NC(=O)NS(=O)(=O)c2ccccc2C(=O)OC)n1`, for which the result was inactive.

Turning to `CC(C)(C)C(O)C(Oc1ccc(Cl)cc1)n1cncn1` (stereo not given), the result was inactive.

On to `O=C1c2ccccc2C(=O)N1SC(Cl)(Cl)Cl`, for which the AC50 is 31.6 µM (active).

With `[2H]C1([2H])[n+]2ccccc2-c2cccc[n+]2C1([2H])[2H]`, the result was inactive.

In the case of `CC[C@H](C)[C@H]1O[C@]2(C=C[C@@H]1C)C[C@@H]1C[C@@H](C/C=C(\C)[C@@H](O[C@H]3C[C@H](OC)[C@@H](O[C@H]4C[C@H](OC)[C@@H](O)[C@H](C)O4)[C@H](C)O3)[C@@H](C)/C=C/C=C3\CO[C@@H]4[C@H](O)C(C)=C[C@@H](C(=O)O1)[C@]34O)O2` (tested in a mixture with another compound), the AC50 was 20 µM (active).

Regarding `Cc1[nH]c(=O)n(C(C)(C)C)c(=O)c1Cl`, the outcome was inactive.

Regarding `CCCN(CCOc1c(Cl)cc(Cl)cc1Cl)C(=O)n1ccnc1`, the outcome was inactive.

Consider `Clc1ccccc1-c1nnc(-c2ccccc2Cl)nn1`, for which the AC50 was 32.5 µM (active).

For `CCOCN(C(=O)CCl)c1c(C)cccc1CC`, the result was inactive.

Turning to `CC1(c2ccc(Oc3ccccc3)cc2)OC(=O)N(Nc2ccccc2)C1=O` (stereo not given), the result was inactive.

Turning to `O=S1OCC2C(CO1)C1(Cl)C(Cl)=C(Cl)C2(Cl)C1(Cl)Cl` (stereo not given), the AC50 is 39.1 µM (active).

With `O=[N+]([O-])c1c(Cl)c(Cl)c(Cl)c(Cl)c1Cl`, the result was inactive.

For `CNC(=O)Oc1cccc(N=CN(C)C)c1`, the outcome was inactive.

On to `CCOC1Oc2ccc(OS(C)(=O)=O)cc2C1(C)C` (stereo not given), for which the outcome was inactive.

On to `O=[N+]([O-])/N=C1\NCCN1Cc1ccc(Cl)nc1`, for which the result was inactive.

`O=C(O)C(F)(F)C(F)(F)C(F)(F)C(F)(F)C(F)(F)C(F)(F)C(F)(F)F`: the outcome was inactive.

On to `O=S(=O)(O)C(F)(F)C(F)(F)C(F)(F)C(F)(F)C(F)(F)C(F)(F)C(F)(F)C(F)(F)F`, for which the result was inactive; the AC50 was 28.6 µM (active) and 12.1 µM (active) and 19.2 µM (active).

With `Oc1cc(Cl)ccc1Oc1ccc(Cl)cc1Cl`, the AC50 is 27.5 µM (active) [middle of 4 runs].

As to `CCC(C)(NC(=O)c1cc(Cl)c(C)c(Cl)c1)C(=O)CCl` (stereo not given), the outcome was inactive.

As for `CC(C)N(C(=O)COc1nnc(C(F)(F)F)s1)c1ccc(F)cc1`, the outcome was inactive.

On to `CNC(=O)/C=C(\C)OP(=O)(OC)OC`, for which the outcome was inactive.

Regarding `CC(C)(C)C(O)/C(=C\c1ccc(Cl)cc1Cl)n1cncn1` (stereo not given), the result was inactive.

Take `CCN(CC)C(=O)SCc1ccc(Cl)cc1`: the result was inactive.

As to `Oc1ccc(Cl)cc1Cc1ccccc1`, the AC50 is 33.9 µM (active) [middle of 7 runs].

With `O=C(O)CCCOc1ccc(Cl)cc1Cl`, the result was inactive.

Take `COC(=O)c1ccccc1CS(=O)(=O)NC(=O)Nc1nc(OC)cc(OC)n1`: the outcome was inactive.

Consider `CC(C)OC(=O)Nc1cccc(Cl)c1`, for which the result was inactive.

In the case of `CCC(C)Nc1c([N+](=O)[O-])cc(C(C)(C)C)cc1[N+](=O)[O-]` (stereo not given), the outcome was inactive.

In the case of `CCC(C)(C)C(=O)OC1=C(c2ccc(Cl)cc2Cl)C(=O)OC12CCCCC2`, the concentration at half-maximal activity (AC50) is 35.7 µM (active).

Turning to `O=C(O)COc1ccc(Cl)cc1Cl`, the outcome was inactive.
